From the supplement of paper PMC10646978
± gives the standard deviation.

What follows are molecules tested on RAW-Dual (murine macrophage reporter line) (assay: IRF reporter (Lucia luciferase) activity fold change vs agonist alone; higher = enhanced IRF activity). Conditions: modulator concentration 10 µM; agonist: 3'3'-cGAMP 10 ug/mL.
How it was run: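 Overnight stimulation with a PRR agonist followed pre-incubation for 1 hour at 37 °C with compound at 10 μM final. This was done in RAW-Dual murine macrophage reporter cells seeded at 50 000 per well in 384-well plates. NF-κB (SEAP, QUANTI-Blue absorbance at 620 nm) and IRF (Lucia luciferase, QUANTI-Luc luminescence) were read from the supernatant. Each reporter's fold change relative to the mean agonist-only control on the same plate was averaged over replicate plates.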

| Compound | IRF reporter |
| --- | --- |
| CN1CCN(c2ccc(-c3cccc(NC(=O)COc4ccc(Cl)cc4Cl)c3)nn2)CC1 | 0.65 ± 0.043 |
| O=C(CCN1C(=O)c2cccc([N+](=O)[O-])c2C1=O)Nc1ccc(Cl)cc1 | 0.848 ± 0.022 |
| N#CCCC1(CCC#N)S(=O)(=O)CC(c2ccc(Cl)cc2)CS1(=O)=O | 0.915 ± 0.031 |
| Fc1ccc(Nc2nc(NN=Cc3ccc(Cl)cc3)nc(N3CCCCC3)n2)cc1 | 1 ± 0.032 |
| CC(C)(C)C1CCC(OC(=O)CCC(=O)O)CC1 (stereo not given) | 1.07 ± 0.049 |
| Fc1ccccc1C=NNc1nc(-c2ccccc2)cc(-c2ccccc2)n1 | 1.01 ± 0.028 |
| NC(=O)c1ccc(N2CCOCC2)c([N+](=O)[O-])c1 | 0.984 ± 0.067 |
| O=C(NCC1CCCO1)c1[nH]nnc1-c1ccc(F)cc1 (stereo not given) | 0.999 ± 0.038 |
| COC(=O)C1=CN(CC2CCCO2)C=C(C(=O)OC)C1c1cccc(Cl)c1 (stereo not given) | 0.82 ± 0.037 |
| COc1ccc(CCn2c(C)c(C)n3c4c(=O)n(CCC(C)C)c(=O)n(C)c4nc23)cc1OC | 1.03 ± 0.048 |
| CC1(C)NC(=O)N(c2ccc([N+](=O)[O-])c(C(F)(F)F)c2)C1=O | 0.868 ± 0.035 |
| O=C(Nc1nc2cccc(-c3ccc(CN4CCS(=O)(=O)CC4)cc3)n2n1)C1CC1 | 0.79 ± 0.047 |
| COc1ccc2cc(Br)ccc2c1CC(N)=O | 0.89 ± 0.13 |
| Cc1sc2ncnc(Nc3ccc(F)cc3)c2c1C | 0.739 ± 0.034 |
| CC1CCN(c2cc(N3CCNCC3)ncn2)CC1 | 0.932 ± 0.032 |
| Oc1cccc(C=Nc2ccc(N=Cc3cccc(O)c3O)cc2)c1O | 0.712 ± 0.052 |
| C=C1CCC2C(C)(CO)C(O)CCC2(C)C1CC=C1C(=O)OCC1O (stereo not given) | 0.188 ± 0.0064 |
| COC1CCN(C2CCN(S(=O)(=O)c3ccccc3)CC2)CC1 | 0.981 ± 0.065 |
| CC(NCCc1c[nH]c2ccccc12)=C1C(=O)c2ccccc2C1=O | 0.425 ± 0.027 |
| Cc1c(Cl)cccc1S(=O)(=O)NCc1ccnc(N2CCCC2=O)c1 | 0.993 ± 0.057 |

| Compound | IRF reporter |
| --- | --- |
| CN(C)C/C=C/C(=O)Nc1cc2c(Nc3ccc(F)c(Cl)c3)ncnc2cc1O[C@H]1CCOC1.O=C(O)/C=C\C(=O)O.O=C(O)/C=C\C(=O)O | 0.418 ± 0.026 |
| CCCOc1cccc(C(=O)Nc2cccc(S(N)(=O)=O)c2)c1 | 0.918 ± 0.039 |
| Cc1ccc2[nH]c3nc(NN)nnc3c2c1 | 0.913 ± 0.05 |
| CCN(CC)S(=O)(=O)c1ccc(C(=O)Nc2cc(C)nn2-c2nc(C)c(C)c(=O)[nH]2)cc1 | 0.883 ± 0.05 |
| Cc1cc(C)n2nc(C(=O)NN=Cc3ccc(N(C)C)cc3)nc2n1 | 0.996 ± 0.033 |
| Cc1ccc(CSCCNC(=O)CN(c2cccc(C)c2)S(C)(=O)=O)cc1 | 0.998 ± 0.025 |
| CC1CCc2cc(F)cc3c(=O)c(C(=O)O)cn1c23 (stereo not given) | 0.955 ± 0.066 |
| CN1C2CCCC1CC(NC(=O)c1nn(C)c3ccccc13)C2.Cl (stereo not given) | 0.873 ± 0.034 |
| O=C(CCc1ccc(O)cc1)c1c(O)cc(O)cc1O | 0.768 ± 0.038 |
| COc1ccc(-n2cnc3cc(NC(C)=O)ccc32)cc1 | 0.861 ± 0.025 |
| NC(=O)c1ncn([C@@H]2O[C@H](CO)[C@@H](O)[C@H]2O)n1 | 1.16 ± 0.05 |
| O=c1[nH]c(NN=Cc2c3ccccc3cc3ccccc23)nc2ccccc12 | 0.935 ± 0.048 |
| COc1ccc(C(=O)N2CC(n3cc(CN4CCCC4=O)nn3)C2)cc1F | 1.05 ± 0.088 |
| CCOC(=O)c1cc(-c2ccccc2)sc1NC(=O)C(C)(C)C | 0.945 ± 0.055 |
| O=C(O)CC(C(=O)O)N1C(=O)C(=C2C(=O)Nc3ccc(Br)cc32)SC1=S (stereo not given) | 0.894 ± 0.036 |
| N#Cc1nc(-c2ccc(COc3ccccc3)o2)oc1N1CCCCC1 | 1.27 ± 0.071 |
| NC(N)=NN=Cc1ccc(OS(=O)(=O)c2ccccc2)cc1 | 0.929 ± 0.044 |
| CC(C)OC(=O)c1c(NC(=O)C2CC=CCC2C(=O)O)sc2c1CCCC2 (stereo not given) | 0.965 ± 0.024 |
| CCOC(C#CCN(CC)CC)(c1ccccc1)c1ccccc1.Cl | 0.773 ± 0.051 |
| CCN(CC)C(=O)N1CCN(C)CC1 [Prestw-284] | 0.974 ± 0.034 |
